Screening data from PubChem.
In the library only some 0.7% were active in any assay of this set; here they are far more common.
FadD28 binding: inhibitors of Mycobacterium tuberculosis FadD28 bisubstrate binding | inhibition, % at 12.5 µM | FadD28 bisubstrate probe binding, fluorescence polarization | AID 588549 | actives 0.22% (n = 360,000); in the data active means inhibition above about 8.5%, passing the limit was not always enough
DUSP3 inh: blocks human VHR1 dual specificity phosphatase; actives 0.52% (n = 290,000); AID 1654; inhibition, % at 13.3 µM; recombinant VHR phosphatase, pNPP absorbance; in the data active means inhibition above about 50%
Target sequence (P51452 whole entry, looked up): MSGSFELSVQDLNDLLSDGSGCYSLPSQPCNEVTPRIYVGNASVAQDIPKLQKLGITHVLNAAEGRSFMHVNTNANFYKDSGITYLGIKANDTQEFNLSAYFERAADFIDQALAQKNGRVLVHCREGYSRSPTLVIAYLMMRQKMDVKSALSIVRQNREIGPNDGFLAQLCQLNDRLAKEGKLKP
Mtb hypoxia rep: reduces hypoxia-regulated biosensor signal in M. tuberculosis. AID 1159583. fluorescence inhibition, % (test concentration not listed). actives 0.1% (n = 300,000). M. tuberculosis hypoxia-regulated fluorescent reporter, fluorescence; in the data active means fluorescence inhibition mostly above about 23%, no sharp cut-off; inactive means mostly below about 17%
Mtb BioA inh: BioA (M. tuberculosis) enzyme inhibition; purified M. tuberculosis BioA enzyme, plate reader; inhibition, % at 9.99 µM; actives 0.096% (n = 360,000); AID 602481; in the data active means inhibition above about 40%
SARS 3CLpro inh: SARS-CoV 3CLpro protease inhibition; recombinant SARS-CoV 3CLpro, quenched FRET peptide cleavage; P0C6X7; AID 1706; actives 0.14% (n = 290,000); inhibition, % at 6 µM; in the data active means inhibition above about 12%
* = called active by the depositor.

Results for CCCCc1nnc(NC(=O)CSCc2cc(=O)n3cc(C)sc3n2)s1 ?
FadD28 binding: 1; DUSP3 inh: 56*; Mtb hypoxia rep: 5; Mtb BioA inh: 0; SARS 3CLpro inh: -2

Results for C/C(=N\NC(=O)c1ccccc1Cl)c1c(O)n(C2CCCCC2)c(=O)[nH]c1=O ?
FadD28 binding: 0; DUSP3 inh: 15; Mtb hypoxia rep: 12; Mtb BioA inh: 0; SARS 3CLpro inh: 4

How did Cc1cc(C)c[n+](-c2[nH]c(=O)sc2C=NN=C(N)[S-])c1 do in these assays?
Mtb hypoxia rep: 3

How did COC(=O)CN1C(=O)C2C(C3CC3)N3C(=O)CN(Cc4ccc(-c5ccccc5)cc4)C(=O)[C@@]3(Cc3ccccc3)C2C1=O (some centres undefined) do in these assays?
Mtb hypoxia rep: 4

Results for O=C(O)CCCCCN1C(=O)C(O)=C(C(=O)C=Cc2ccccc2)C1c1ccccc1[N+](=O)[O-] (centres undefined) ?
Mtb hypoxia rep: -1

Results for Cc1ccc(C2NC(=O)c3c(sc(C)c3C)N2)c(O)c1 (centres undefined) ?
FadD28 binding: 1; DUSP3 inh: 51*; Mtb hypoxia rep: -1; SARS 3CLpro inh: -2

How did Cc1cc(C)nc(NS(=O)(=O)c2ccc(NC(=O)Cc3ccccc3)cc2)n1 do in these assays?
FadD28 binding: 0; DUSP3 inh: -3; Mtb hypoxia rep: -8; SARS 3CLpro inh: 2

How did Cc1ccc(O)c(C(=O)c2cnc3c(c2)COc2ccccc2-3)c1 do in these assays?
FadD28 binding: -3; DUSP3 inh: 9; Mtb BioA inh: -3; SARS 3CLpro inh: -3

How did CN(Cc1nc(-c2ccncc2)no1)S(=O)(=O)c1ccc(Cl)cc1 do in these assays?
FadD28 binding: -3; DUSP3 inh: 51*; Mtb hypoxia rep: 5; Mtb BioA inh: 0; SARS 3CLpro inh: -1

Results for Cc1ccc(C)n1-c1sccc1C(=O)O ?
FadD28 binding: 21*; DUSP3 inh: -7; Mtb hypoxia rep: -5; Mtb BioA inh: -4; SARS 3CLpro inh: -3

What do the screens show for `CC(C)(C)OC(=O)N1CCC(C(=O)NC(Cc2ccccc2)C(=O)O)CC1` (centres undefined)?
Mtb hypoxia rep: 6

What do the screens show for `COc1ccc(/C=C(\NC(=O)c2cccs2)C(=O)NC(C)(C)C)cc1OC`?
FadD28 binding: -1; DUSP3 inh: 53*; Mtb hypoxia rep: 10; Mtb BioA inh: -8; SARS 3CLpro inh: 0

How did N#C/C(=C\c1ccc(-c2ccccc2)o1)C(=O)Nn1cnnc1 do in these assays?
FadD28 binding: -1; DUSP3 inh: 57*; Mtb hypoxia rep: -2; SARS 3CLpro inh: 3

How did Cc1ccc(C(=O)O)cc1-c1ccc(/C=C2\SC(=O)N(CC(=O)Nc3ccccc3)C2=O)o1 do in these assays?
FadD28 binding: 17*; DUSP3 inh: 79; Mtb hypoxia rep: -7; Mtb BioA inh: -4; SARS 3CLpro inh: 4

Results for Cc1cccc2nc(-c3ccccc3)nc(NC(CO)c3ccccc3)c12 (centres undefined) ?
Mtb hypoxia rep: -8

How did CN(C)c1ccc(C=NNc2nc3ccccc3o2)cc1 do in these assays?
Mtb hypoxia rep: 1

What do the screens show for `Cc1ccc(C=NNC(=O)c2ccc(-c3ccccc3)cc2)o1`?
Mtb hypoxia rep: 9

What do the screens show for `CC(CC(=O)NCc1ccco1)=NNC(=O)c1ccc([N+](=O)[O-])cc1Cl`?
Mtb hypoxia rep: -1

What do the screens show for `CC(CCc1ccccc1)=NNC(=O)C1C2CCCCC21` (centres undefined)?
Mtb hypoxia rep: 12

How did CC(=O)c1cccc(NC(=O)NC2CCCCCCC2)c1 do in these assays?
FadD28 binding: 15*; DUSP3 inh: 19; Mtb hypoxia rep: 33*; Mtb BioA inh: -1; SARS 3CLpro inh: 1

What do the screens show for `O=C(CSc1ccccc1C(=O)O)c1ccc(Cl)cc1`?
FadD28 binding: -3; DUSP3 inh: 17; Mtb hypoxia rep: -5; Mtb BioA inh: -2; SARS 3CLpro inh: 2

Results for CCC1CCCCN1S(=O)(=O)c1ccc([N+](=O)[O-])cc1 (centres undefined) ?
FadD28 binding: -1; DUSP3 inh: 51*; Mtb hypoxia rep: 1; Mtb BioA inh: -1; SARS 3CLpro inh: -5

Results for O=C(Cn1c(=O)oc2ccccc21)Nc1ccc(F)c(F)c1 ?
FadD28 binding: -1; DUSP3 inh: 57*; Mtb hypoxia rep: 13; Mtb BioA inh: -1; SARS 3CLpro inh: -1

What do the screens show for `COc1ccc(-c2cc(=O)oc3c(O)c(O)ccc23)cc1`?
FadD28 binding: -3; DUSP3 inh: 59*; Mtb hypoxia rep: 6; Mtb BioA inh: -1; SARS 3CLpro inh: -1

Results for COc1ccccc1NC(=O)c1cc2ccccc2o/c1=N\O ?
FadD28 binding: -1; DUSP3 inh: 17; Mtb BioA inh: -1

How did COc1ccccc1C(CNC(=O)CN1C(=O)NC(C)(c2ccc3ccccc3c2)C1=O)N1CCCC1 (centres undefined) do in these assays?
FadD28 binding: -2; Mtb hypoxia rep: 30*; Mtb BioA inh: -6

How did O=C(Cc1ccc(Cl)c(Cl)c1)NN=Cc1cccnc1 do in these assays?
Mtb hypoxia rep: 0

Results for O=C(O)c1cc(N/N=C/c2ccc(-c3ccccc3)cc2)ccc1Cl ?
FadD28 binding: 19*; DUSP3 inh: 28; Mtb BioA inh: 2; SARS 3CLpro inh: 3

How did CCCCC1CNC(=S)N1CC1CCCCC1 (centres undefined) do in these assays?
Mtb hypoxia rep: 18

What do the screens show for `CC1=C(C#N)c2nc(N)c(C#N)c(C)c2/C1=C\c1ccc(OCC(=O)O)c(Cl)c1`?
FadD28 binding: 14*; DUSP3 inh: -19; Mtb hypoxia rep: -11; SARS 3CLpro inh: -4

How did CC(=O)Nc1nnc(-c2ccc3c(c2)CCCC3)o1 do in these assays?
FadD28 binding: -1; DUSP3 inh: 25; Mtb hypoxia rep: -7; Mtb BioA inh: 0; SARS 3CLpro inh: -3

Results for Cn1ncc2c(Nc3ccc(Cl)cc3)ncnc21 ?
FadD28 binding: -3; DUSP3 inh: -13; Mtb hypoxia rep: 0; Mtb BioA inh: 3; SARS 3CLpro inh: -1

Results for CSc1ccccc1C(=O)NCCCn1ccnc1 ?
FadD28 binding: -4; DUSP3 inh: 54*; Mtb hypoxia rep: 1; Mtb BioA inh: 10; SARS 3CLpro inh: 2

Results for O=C(O)Cn1c(=O)c(-c2ccccc2)nc2ccccc21 ?
FadD28 binding: -2; DUSP3 inh: -6; Mtb hypoxia rep: 5; Mtb BioA inh: -2; SARS 3CLpro inh: 6

How did COc1ccc(C(=O)NC(=S)Nc2ccc(S(=O)(=O)Nc3cc(OC)nc(OC)n3)cc2)cc1 do in these assays?
FadD28 binding: -1; DUSP3 inh: 17; Mtb hypoxia rep: 4; SARS 3CLpro inh: 8

How did CC1CN=C(Nc2ccccc2)N1CCC1CCCCC1 (centres undefined) do in these assays?
Mtb hypoxia rep: 4

What do the screens show for `CC1=NN(c2nc(-c3ccc(F)cc3)cs2)C(=O)C1`?
FadD28 binding: 18*; DUSP3 inh: 29; Mtb hypoxia rep: 11; Mtb BioA inh: -3; SARS 3CLpro inh: 1
